HEK cytotox: kills HEK 293 cells | actives 6.6% (n = 94,000) | Potency, µM (titrated, usually from 115 µM), for the others: at the highest dose activity change, negative = cytotoxicity, usual class: inhibitors | HEK 293 viability, ATP luminescence (CellTiter-Glo), 48-72 h; note: nearly all actives have a fitted effect of over 60% in size
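Pintool-delivered compounds were incubated with HEK 293 cells (250 cells/well) at 37 degree Celsius for 48 or 72 hr. ATP-dependent luminescence (CellTiter-Glo) then reported remaining viable cells.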
hNpr1 antagonist: human Npr1 receptor antagonism. P16066. HEK293 hNpr1 GloSensor cGMP, ANP-stimulated luminescence. actives 1.6% (n = 76,000). AID 1347048. Potency, µM (top dose mostly 46.3 µM), for the others: at the highest dose activity change, negative = inhibition, actives largely listed as inhibitors; calls by dose curve; note: nearly all actives have a fitted effect of over 60% in size
Target sequence (P16066 whole entry, looked up): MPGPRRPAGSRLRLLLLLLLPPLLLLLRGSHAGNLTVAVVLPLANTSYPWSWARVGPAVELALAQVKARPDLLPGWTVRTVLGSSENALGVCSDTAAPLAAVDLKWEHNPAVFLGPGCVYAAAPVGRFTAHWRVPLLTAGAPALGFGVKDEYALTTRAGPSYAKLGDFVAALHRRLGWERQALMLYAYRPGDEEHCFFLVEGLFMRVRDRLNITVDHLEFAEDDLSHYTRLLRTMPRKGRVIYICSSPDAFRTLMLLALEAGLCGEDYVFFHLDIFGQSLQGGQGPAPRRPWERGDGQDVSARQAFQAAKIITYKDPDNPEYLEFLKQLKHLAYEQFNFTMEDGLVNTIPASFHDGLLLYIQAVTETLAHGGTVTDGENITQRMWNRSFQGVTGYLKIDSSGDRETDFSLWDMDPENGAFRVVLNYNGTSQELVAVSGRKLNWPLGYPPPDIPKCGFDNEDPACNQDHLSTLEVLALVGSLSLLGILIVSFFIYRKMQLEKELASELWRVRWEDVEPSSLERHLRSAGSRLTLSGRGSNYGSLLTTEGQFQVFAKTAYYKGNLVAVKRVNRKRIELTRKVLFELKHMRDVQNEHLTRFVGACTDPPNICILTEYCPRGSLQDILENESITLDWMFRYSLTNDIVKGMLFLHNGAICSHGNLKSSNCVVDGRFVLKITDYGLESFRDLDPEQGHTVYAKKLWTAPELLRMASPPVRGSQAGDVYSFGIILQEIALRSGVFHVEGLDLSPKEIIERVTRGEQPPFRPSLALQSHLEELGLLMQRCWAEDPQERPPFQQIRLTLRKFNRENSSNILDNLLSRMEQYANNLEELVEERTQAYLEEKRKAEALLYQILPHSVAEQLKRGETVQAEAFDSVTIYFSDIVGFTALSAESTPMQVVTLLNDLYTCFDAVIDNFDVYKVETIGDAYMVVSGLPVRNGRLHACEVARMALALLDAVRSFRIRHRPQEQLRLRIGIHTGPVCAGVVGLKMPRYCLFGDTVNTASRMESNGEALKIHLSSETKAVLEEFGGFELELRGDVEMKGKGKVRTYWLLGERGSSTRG
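HEK293 cells stably expressing human Npr1 and cGMP GloSensor pGS-40F, loaded 2 h with 2% GloSensor reagent, given compound 30 min at room temperature. Luminescence read before and 20 min after 0.1 nM hNppA.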
NIH3T3 tox: NIH 3T3 cell cytotoxicity | NIH 3T3 viability, CellTiter-Glo ATP luminescence, 48-72 h | Potency, µM (series often up to 96.7 µM), inactives show at the highest dose activity change, negative = cytotoxicity, actives largely listed as inhibitors | actives 4.3% (n = 94,000); note: nearly all actives have a fitted effect of over 55% in size
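NIH 3T3 cells at 400 cells/well received 23 nL of compound by pintool and were incubated 48 or 72 h at 37 °C. Viability was read as ATP-coupled CellTiter-Glo luminescence.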
GPT2 inh: blocks human glutamate pyruvate transaminase 2. Q8TD30. Recombinant GPT2, coupled pyruvate oxidase/HRP Amplex Red fluorescence. Potency, µM (series often up to 57.7 µM), for inactives: top-dose activity change, negative = inhibition, usual class: inhibitors. actives 0.25% (n = 100,000). AID 1671188; note: nearly all actives have a fitted effect of over 60% in size
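Fluorescence of coupled pyruvate oxidase/HRP/Amplex Red system (50uM Amplex, 30 min, dark) reports pyruvate formed by GPT2. Enzyme reaction: 10ng/uL GPT2, 2mM L-alanine, 250uM a-KG, 30 min room temperature, pH 7.5; 50uM AOA control.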
Luciferase inh: inhibitors of firefly (Photinus pyralis) luciferase. purified P. pyralis luciferase, luminescence, biochemical. P08659. actives 2.5% (n = 76,000). Potency, µM (doses to about 115 µM), actives largely listed as inhibitors. AID 1347043; note: nearly all actives have a fitted effect of over 65% in size
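Cell-free enzyme assay, 10nM P. pyralis luciferase, luciferin and ATP each at 10uM. Inhibition profiled over a 6-point titration, read as luminescence.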
Numbers without * were called inactive; i = inactive; ? = inconclusive; / = no result given; [ ] = another dose, or the depositor's remark. This is a sample that favours compounds with a hit; in the whole collection about 10% have one here. Unless noted, calls come from the whole dose curve; as a rule, active = well fitted curve in the direction sought with a large enough effect; inconclusive = small, poorly fitted or top-dose-only effect, or another doubt; inactive = no such curve, though single readings can be large; an effect the other way counts as inactive or inconclusive. % is set by controls: 0 for no effect and ±100 for the full control effect; potency is the fitted concentration of half-maximal effect.

SMILES	HEK cytotox	hNpr1 antagonist	NIH3T3 tox	GPT2 inh	Luciferase inh
CN1C(=O)[C@H]2CN(Cc3ccc(Br)s3)C[C@H]2C1=O	0%	8%	i	-1%	i
COCC(=O)N1[C@H]2CC[C@@H]1c1cnc(-c3ccc(F)cc3)nc1C2	?	1%	-13%	i	i
CCN1CCCN(C(=O)Cc2ccccc2)CC12CCOCC2	-3%	/	-20%	-2%	/
Cn1cc(C(=O)N2[C@H]3CC[C@@H]2c2cnc(-c4ccc(F)cc4)nc2C3)cn1	?	0%	-23%	i	i
CCCNC(=O)OC[C@H]1C[C@@H]2CCN1C[C@@H]2c1cc(-c2ccccc2OC)nc(C)n1	?	5%[70.6 µM]	63µM*	-9%[88.5 µM]	i
CCOC(=O)[C@H]1CN(C(=O)NC2CCCC2)[C@]2(C)C(=O)N(CC3CC3)c3ccccc3[C@H]12	32µM*	/	?	i	/
COc1ccc(C(=O)N2CC3(CCN(C)CC3)c3cc(OC)c(OCc4ccccc4)cc32)cn1	79µM*	5%	?	-6%	i
C=C[C@H]1CN2CC[C@H]1C[C@@H]2CNC(=O)Nc1ccc(Br)cc1	56µM*	-6%[70.6 µM]	?	-3%[88.5 µM]	i
COc1ccccc1-c1cc([C@H]2CN3CC[C@H]2C[C@@H]3COC(=O)Nc2ccccc2)nc(C)n1	?	-1%	?	1%	i
CCCS(=O)(=O)NC[C@H]1C[C@@H]2CCN1C[C@@H]2c1cc(C(CC)CC)nc(-c2ccncc2)n1	?	?	?	-17%	i
COc1cc2c(cc1OC1CCCC1)NC(=O)C21CCN(C(C)=O)CC1	-34%[172 µM]	-6%[70.6 µM]	?	i	i
COc1cc2c(cc1OCc1ccccc1)N(C(=O)c1cc3ccccc3n1C)CC21CCN(C)CC1	25µM*	-2%	13µM*	i	i
COc1ccc(NC(=O)NC[C@H]2C[C@@H]3CCN2C[C@@H]3c2cc(-c3ccccc3)nn2C)cc1	28µM*	-6%	?	4%	i
CC(C)NC(=O)NC[C@H]1C[C@@H]2CCN1C[C@@H]2c1cc(-c2ccc3ccccc3c2)nn1C	22µM*	2%[70.6 µM]	28µM*	1%[88.5 µM]	i
COc1cc2c(cc1OCc1ccccc1)N([S+](=O)([O-])c1ccccc1C(F)(F)F)CC21CCN(C)CC1	20µM*	-15%	13µM*	-60%	i
c1ccc(CN2CCCC3(CC(c4ccccn4)=NO3)C2)nc1 (configuration not stated)	-4%	/	-3%	-29%	/
O=C1NC2(CCCN(Cc3cccnc3)C2)COc2ccccc21 (configuration not stated)	89µM*	-23%[70.6 µM]	35µM*	3%[88.5 µM]	i
Cn1nc(C2CCCC2)cc1[C@H]1CN2CC[C@H]1C[C@@H]2CNC(=O)Nc1ccccc1	100µM*	6%[70.6 µM]	?	-4%[88.5 µM]	i
CC(C)NC(=O)NC[C@H]1C[C@@H]2CCN1C[C@@H]2CN(C)Cc1ccccc1	-10%[172 µM]	3%[70.6 µM]	-21%[174 µM]	-10%[88.5 µM]	i
CCOC(=O)[C@H]1CN(C(=O)OCc2ccccc2)[C@]2(C)C(=O)N(CC3CC3)c3ccccc3[C@H]12	35µM*	/	?	5%[27.3 µM]	/
COc1cccc(CC(=O)N2[C@H]3CC[C@@H]2c2cnc(C)nc2C3)c1	3%	0%	0%	i	i
CNc1nc(N2C[C@H]3CN(CCOC)C[C@@]3(C(=O)O)C2)ncc1F	4%	13%	-7%	-10%	i
CCOC(=O)[C@H]1CN(C(=O)c2ccc3c(c2)OCO3)[C@]2(C)C(=O)N(C)c3ccccc3[C@H]12	?	/	-19%	/	/
CCC(CC)c1cc([C@H]2CN3CC[C@H]2C[C@@H]3CNC(=O)CSCC(=O)O)nc(-c2ccncc2)n1	?	1%	?	i	i
COc1ccc(C(=O)N2C[C@@H]3C[C@H](C2)c2c(-c4cccs4)ccc(=O)n2C3)cc1	-7%[172 µM]	2%[70.6 µM]	-27%[174 µM]	2%[88.5 µM]	i
SMILES	HEK cytotox	hNpr1 antagonist	NIH3T3 tox	GPT2 inh	Luciferase inh
CCNC(=O)Nc1ccc(OCC(=O)N2CCN(CC(C)C)CC2)nc1	1%	1%	i	i	i
COc1cc2c(cc1OCc1ccccc1)N([S+](=O)([O-])c1ccc3c(c1)CCO3)CC21CCN(C)CC1	?	-9%	?	1%	i
Cn1nc(-c2ccccc2)cc1[C@H]1CN2CC[C@H]1C[C@@H]2CNC(=O)NCc1ccccc1	?	-2%[70.6 µM]	100µM*	i	i
Cc1ccc(S(=O)(=O)NC[C@H]2C[C@@H]3CCN2C[C@@H]3CN2CCc3ccccc32)cc1	28µM*	-9%[70.6 µM]	45µM*	?	i
C=C[C@H]1CN2CC[C@H]1C[C@@H]2CNC(=O)Nc1cc(OC)cc(OC)c1	-5%[172 µM]	0%[70.6 µM]	?	4%[88.5 µM]	i
Cn1cc(CNCC2(CO)C[C@@H](O)[C@@H](O)C2)c2ccccc21 (some centres not stated)	-4%[172 µM]	-3%[70.6 µM]	1%[138 µM]	-2%[88.5 µM]	i
COc1ccccc1-c1cc([C@H]2CN3CC[C@H]2C[C@@H]3COC(=O)Nc2ccc(C(C)C)cc2)n(C)n1	28µM*	-1%	22µM*	3%	i
O=S(=O)(NC[C@H]1C[C@@H]2CCN1C[C@@H]2CN1CCc2ccccc21)c1ccc(Cl)cc1	20µM*	4%	28µM*	?	i
CCN(CC)C[C@H]1CN2CC[C@H]1C[C@@H]2CNC(=O)Nc1cccc(SC)c1	50µM*	-3%[70.6 µM]	40µM*	1%[88.5 µM]	i
CCC(c1cccs1)N1C(=O)[C@H]2CNC[C@H]2C1=O (some centres not stated)	-24%	2%	3%	i	i
CC[C@H]1CN2CC[C@H]1C[C@@H]2CNC(=O)Nc1cccc(SC)c1	-24%[172 µM]	2%[70.6 µM]	-22%[174 µM]	-9%[88.5 µM]	i
COc1ccc(-c2cn(C[C@H]3C[C@@H]4CCN3C[C@@H]4C(=O)N3CCOCC3)nn2)cc1	-10%[172 µM]	5%[70.6 µM]	-4%[174 µM]	0%[88.5 µM]	i
COc1cc2c(cc1OC1CCCC1)NC(=O)C21CCN(Cc2ccccc2O)CC1	40µM*	-20%[70.6 µM]	22µM*	-3%[88.5 µM]	i
COc1ccc(CC(=O)N2[C@H]3CC[C@@H]2c2cnc(-c4ccc(F)cc4)nc2C3)cc1OC	79µM*	-29%	-19%	i	i
Cc1cccc(CN2C[C@@H]3C[C@H]2C(=O)N(C)c2ccccc2O3)n1	-13%[172 µM]	1%[70.6 µM]	-19%[138 µM]	3%[88.5 µM]	i
C=C[C@H]1CN2CC[C@H]1C[C@@H]2CNC(=O)C1CCCCC1	i	-2%[70.6 µM]	-8%[230 µM]	i	i

Screening data: PubChem, National Center for Advancing Translational Sciences (NCATS)
